Experimental data reported in PubChem BioAssay AID1159580 (chemical genetic matrix, 2015).
“And” between values parts separate entries of the source, which are not always exact repeats. Equal values may be shown once. About 2,000 (36%) of roughly 5,500 compounds were called active. Another 18% or so got no clear call; they are omitted. Rule as the data show it: active = normalized growth mostly below about 0.91 (no sharp cut-off); inconclusive = no clear call, values can overlap the other calls; inactive = mostly above about 0.92. This is one part of the list.

Assay: chemical genetic growth profiling, strain panel (AID 1159580);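 also: tested at 20 µM; growth read once vehicle control cultures reached saturation at 30 °C; 1 = growth at the plate median or of vehicle wells; lower values mean less growth of the strain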
Conditions: S. cerevisiae deletion strains, growth OD

Measured: normalized growth

Nc1ccc(C(=O)NCC(=O)O)cc1
inactive: locus YAL021C, strain ccr4, stronger effect = lower value 1.02 | locus YAL026C, strain drs2, stronger effect = lower value 1.02 | locus YAL030W, strain snc1, stronger effect = lower value 0.998 | locus YBL061C, strain skt5, stronger effect = lower value 1.01 | locus YBR009C, strain hhf1, stronger effect = lower value 1.01 | locus YBR021W, strain FUR4, stronger effect = lower value 1.01 | locus YBR023C, strain chs3, stronger effect = lower value 1.02 | locus YBR171W, strain sec66, stronger effect = lower value 1.02 | locus YBR229C, strain ROT2, stronger effect = lower value 1 | locus YBR231C, strain swc5, stronger effect = lower value 1.01 | locus YBR279W, strain paf1, stronger effect = lower value 1.01 | locus YCL011C, strain gbp2, stronger effect = lower value 1.02 | locus YCL016C, strain dcc1, stronger effect = lower value 1.02 | locus YCL029C, strain bik1, stronger effect = lower value 1 | locus YCL069W, strain vba3, stronger effect = lower value 1 | locus YCR088W, strain abp1, stronger effect = lower value 1.01 | locus YDL005C, strain med2, stronger effect = lower value 1.01 | locus YDL035C, strain GPR1, stronger effect = lower value 1.01 | locus YDL040C, strain nat1, stronger effect = lower value 1 | locus YDL074C, strain BRE1, stronger effect = lower value 0.992 | locus YDL101C, strain DUN1, stronger effect = lower value 1 | locus YDL134C, strain PPH21, stronger effect = lower value 1.01 | locus YDL185W, strain tfp1, stronger effect = lower value 1.01 | locus YDL192W, strain arf1, stronger effect = lower value 1.01 | locus YDR001C, strain nth1, stronger effect = lower value 1.01 | locus YDR069C, strain doa4, stronger effect = lower value 1 | locus YDR101C, strain arx1, stronger effect = lower value 0.993 | locus YDR137W, strain rgp1, stronger effect = lower value 1.02 | locus YDR150W, strain NUM1, stronger effect = lower value 1.01 | locus YDR159W, strain sac3, stronger effect = lower value 0.979 | locus YDR162C, strain NBP2, stronger effect = lower value 1.01 | locus YDR195W, strain ref2 0.999 | locus YDR297W, strain sur2, stronger effect = lower value 1.02 | locus YDR318W, strain mcm21, stronger effect = lower value 1.02 | locus YDR334W, strain swr1, stronger effect = lower value 1.04 | locus YDR335W, strain msn5, stronger effect = lower value 1.02 | locus YDR388W, stronger effect = lower value 1 | locus YDR392W, strain spt3, stronger effect = lower value 1.03 | locus YDR502C, strain sam2, stronger effect = lower value 1.01 | locus YEL003W, strain gim4, stronger effect = lower value 1.02 | locus YEL037C, strain rad23, stronger effect = lower value 0.998 | locus YEL061C, strain CIN8 (second series), stronger effect = lower value 1.01 | locus YEL061C, strain CIN8, stronger effect = lower value 1 | locus YER015W, strain faa2, stronger effect = lower value 0.996 | locus YER016W, strain bim1, stronger effect = lower value 1.02 | locus YER110C, stronger effect = lower value 1.02 | locus YER111C, strain swi4, stronger effect = lower value 0.996 | locus YER155C, strain BEM2 (second series), stronger effect = lower value 1.02 | locus YER155C, strain BEM2, stronger effect = lower value 0.994 | locus YER167W, strain BCK2, stronger effect = lower value 1.01 | locus YFR010W, strain ubp6, stronger effect = lower value 0.999 | locus YGL078C, strain dbp3, stronger effect = lower value 1.02 | locus YGL086W, strain mad1, stronger effect = lower value 1.01 | locus YGL167C, strain pmr1, stronger effect = lower value 1.02 | locus YGL173C, strain kem1, stronger effect = lower value 1.01 | locus YGL227W, strain vid30, stronger effect = lower value 1 | locus YGL240W, strain doc1, stronger effect = lower value 0.993 | locus YGL248W, strain PDE1, stronger effect = lower value 0.992 | locus YGL253W, strain hxk2, stronger effect = lower value 1.02 | locus YGR135W, strain pre9, stronger effect = lower value 1.04 | locus YGR229C, strain SMI1, stronger effect = lower value 0.99 | locus YGR252W, strain gcn5, stronger effect = lower value 1.01 | locus YHR013C, strain ard1, stronger effect = lower value 1.03 | locus YHR027C, strain rpn1, stronger effect = lower value 1.02 | locus YHR030C, strain SLT2, stronger effect = lower value 1.01 and 0.968 | locus YHR079C, strain IRE1 (second series), stronger effect = lower value 1.01 | locus YHR079C, strain IRE1, stronger effect = lower value 0.971 | locus YHR094C, strain hxt1, stronger effect = lower value 1.01 | locus YHR129C, strain ARP1, stronger effect = lower value 1 | locus YHR142W, strain chs7, stronger effect = lower value 1.02 | locus YHR200W, strain rpn10, stronger effect = lower value 1.02 | locus YIL066C, strain RNR3, stronger effect = lower value 1 | locus YIL073C, strain SPO22, stronger effect = lower value 1.05 | locus YIL125W, strain kgd1, stronger effect = lower value 1.01 | locus YIR030C, strain dcg1, stronger effect = lower value 1 | locus YJL092W, strain hpr5, stronger effect = lower value 1.02 | locus YJL095W, strain BCK1 (second series), stronger effect = lower value 1.01 | locus YJL095W, strain BCK1, stronger effect = lower value 0.985 and 0.967 | locus YJL115W, strain asf1, stronger effect = lower value 1.02 | locus YJL129C, strain trk1, stronger effect = lower value 1.02 | locus YJL134W, strain LCB3, stronger effect = lower value 1 | locus YJL154C, strain vps35, stronger effect = lower value 1 | locus YJL164C, strain tpk1, stronger effect = lower value 1.01 | locus YJL166W, strain qcr8, stronger effect = lower value 1.03 | locus YJL168C, strain set2, stronger effect = lower value 1 | locus YJL187C, strain SWE1 (second series), stronger effect = lower value 0.982 | locus YJR043C, strain POL32, stronger effect = lower value 1.01 | locus YJR066W, strain TOR1, stronger effect = lower value 0.928 | locus YJR075W, strain HOC1, stronger effect = lower value 0.999
